Structures are written as SMILES. About 760 (69%) of roughly 1,100 compounds were called active. No rule for the calls is given here. The set was probably picked from earlier hits. The list shows a part of the results.

The test in a line: M. tuberculosis growth inhibition, HTS (AID 1259417).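 Also: bacteria grown with compound for 5 days at 37 °C.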 Conditions: stronger effect = higher value, concentration not given here.
[1] abbreviates: M. tuberculosis DsRed fluorescence growth inhibition.
Where [2] appears, read: M. tuberculosis growth inhibition.

By inhibition is commonly meant the drop in the measured response relative to a control, in per cent. As for `CC(C)(C)NC(=O)COC(=O)c1snc(C(=O)NC2CCCCC2)c1N`, the inhibition under setting [1] was 21.4% (active) and the inhibition under setting [2] is 66.6%.

For the compound `Cc1cc(C)cc(NC(=O)COc2cccc(C=O)c2)c1`, the inhibition runs as follows: under setting [1], 4.11% (inactive); under setting [2], 13.2%.

Consider `CCc1ccc(-c2ccc(SCC(N)=O)nn2)cc1`, for which the inhibition is 20% (active) under setting [1] and 41% under setting [2].

Regarding `O=C(NCc1cccs1)c1cc2n(n1)C(C(F)(F)F)CC(c1ccc3c(c1)OCO3)N2` (centres undefined), the inhibition is 2.08% (inactive) under setting [1] and -5.24% under setting [2].

Take `COc1nc(SC)nc2sc3c(c12)CCC3`: the inhibition under setting [1] was 98.3% (active) and the inhibition under setting [2] was found to be 99.3%.

As for `CC(C)(C)c1ccc(C(=O)Nc2sc3c(c2C(=O)NCC2CCCO2)CCCC3)cc1` (centres undefined), the inhibition under setting [1] was 12.8% (inactive) and the inhibition under setting [2] worked out at -13.4%.

For the compound `CCOC(=O)CN(C#N)c1nc(N(C)C)nc(N(C)C)n1`, the inhibition under setting [1] is 98.5% (active) and the inhibition under setting [2] is 98.9%.

Consider `Cc1ccc(C(C)C)cc1OCCCCn1ccnc1`, for which the inhibition was 100% (active) under setting [1] and 99.6% under setting [2].

With `CC(C)(C)NCCCCOc1ccc(Cl)cc1C(C)(C)C`, the inhibition is 59% (active) under setting [1] and 43.9% under setting [2].

For `c1ccc(CCNc2nc3ccccc3[nH]2)cc1`, the inhibition under setting [1] is 21.4% (active) and the inhibition under setting [2] stood at 32.9%.

On to `Cc1ccc(-c2nnc(SCC(=O)Nc3cc(C)on3)o2)cc1`, for which the inhibition is 2.19% (active) under setting [1] and 50.5% under setting [2].

With `O=C(CSc1n[nH]c(-c2ccc(Cl)cc2)n1)Nc1ccc(F)c(Cl)c1`, the inhibition was -0.872% (inactive) under setting [1] and -10.5% under setting [2].

Consider `CCOc1ccc(C(=O)Nc2nnc(-c3ccccn3)o2)cc1`, for which the inhibition under setting [1] is 3.93% (inactive) and the inhibition under setting [2] is -4.77%.

As to `COC(=O)COc1ccc(NC(=O)c2ccc3c(c2)C(=O)N(C(C)(C)C)C3=O)cc1`, the inhibition is 69.9% (active) under setting [1] and 88.2% under setting [2].

For the compound `CC12CCC(C(=O)Nc3ccc(OC(F)(F)F)cc3)(CC1=O)C2(C)C` (centres undefined), the inhibition reads like this: under setting [1], 94.8% (active); under setting [2], 81.6%.

As for `Cc1cc(N2CCCCC2)nc2ccc(NC(=O)c3ccc(Br)o3)cc12`, the inhibition under setting [1] is 0.712% (inactive) and the inhibition under setting [2] was -27.2%.

For `Nc1ccccc1Nc1ccccc1`, the inhibition runs as follows: under setting [1], 98.6% (active); under setting [2], 98.4%.

As to `c1ccc(CCN(Cc2ccccc2)C2CCN(Cc3c[nH]c4ccccc34)CC2)cc1`, the inhibition is, setting by setting: under setting [1], 2.96% (inactive); under setting [2], -21.5%.

In the case of `O=C(NCc1ccco1)c1cnn2c1NC(c1ccc(Br)cc1)CC2C(F)(F)F` (centres undefined), the inhibition under setting [1] was 38.9% (active) and the inhibition under setting [2] amounted to 15.1%.

Consider `O=C(NC12CC3CC(CC(C3)C1)C2)N1CCN(c2cccc(C(F)(F)F)c2)CC1`, for which the inhibition under setting [1] was 100% (active) and the inhibition under setting [2] turned out to be 94.4%.

Consider `COc1ccc(C2=CC(c3c(C)nn(-c4ccccc4)c3Cl)n3nnnc3N2)cc1OC` (centres undefined), for which the inhibition reads like this: under setting [1], 99.1% (active); under setting [2], 93.4%.

Regarding `COC(=O)CSc1nnc(NC(=O)c2ccc(Cl)cc2)s1`, the inhibition runs as follows: under setting [1], 88.6% (active); under setting [2], 86.6%.

Turning to `COc1cccc(N2CCN(Cc3nc(N)nc(Nc4ccc(C)c(C)c4)n3)CC2)c1`, the inhibition is 29.6% (active) under setting [1] and 48.8% under setting [2].

On to `Cc1cc(C)c2sc(N3CCCC3)nc2c1`, for which the inhibition by setting is: under setting [1], 100% (active); under setting [2], 99.8%.

On to `O=S(=O)(Nc1cc(Sc2cccc3cccnc23)c(O)c2ccccc12)c1ccccc1`, for which the inhibition under setting [1] was 3.26% (active) and the inhibition under setting [2] was determined as 44.3%.

Turning to `Cc1cc(OC(=O)C2CC2)c2c3c(c(=O)oc2c1)CCCC3`, the inhibition runs as follows: under setting [1], 22% (inactive); under setting [2], 21.7%.

As for `CCCC(=O)N1CCN(c2ccc(NC(=O)c3ccc(-c4ccc(Cl)cc4)o3)cc2Cl)CC1`, the inhibition reads like this: under setting [1], 0.329% (inactive); under setting [2], -21.3%.

For the compound `COC(=O)COc1ccc(NC(=O)c2ccccc2F)cc1`, the inhibition was 77.8% (active) under setting [1] and 78.9% under setting [2].

In the case of `O=C(Nc1ccn(Cc2ccc(Cl)cc2)n1)c1ccc2c(c1)OCO2`, the inhibition reads like this: under setting [1], 100% (active); under setting [2], 99.3%.

As to `COc1cc(NC(=O)C(Cl)Cl)c(OC)cc1Cl`, the inhibition runs as follows: under setting [1], 7.63% (inactive); under setting [2], 4.68%.

Regarding `CCOc1cc(C(=O)ON=C(N)Cc2ccc(Cl)cc2Cl)cc(OCC)c1OCC`, the inhibition under setting [1] is 4.39% (inactive) and the inhibition under setting [2] was -6.22%.

Turning to `O=C(Nc1nc(SCc2ccc(F)cc2)ns1)c1cc(F)c(F)cc1Cl`, the inhibition reads like this: under setting [1], 7.63% (inactive); under setting [2], 5.06%.

With `CC(NCC(O)COc1ccccc1C(C)(C)C)c1ccccc1` (centres undefined), the inhibition is, setting by setting: under setting [1], 61.1% (active); under setting [2], 48.8%.

Consider `Cc1ccc(-c2ccc(OCC(=O)OCc3ccccc3)cc2)cc1`, for which the inhibition is 53.2% (active) under setting [1] and 82.9% under setting [2].

On to `O=C(Nc1nnc(-c2ccc(F)cc2)o1)c1ccco1`, for which the inhibition was 26% (inactive) under setting [1] and 16.6% under setting [2].

Take `CCCCc1cc(=O)oc2cc(OC(C)C(=O)OCC)c(Cl)cc12` (centres undefined): the inhibition is, setting by setting: under setting [1], 49.4% (active); under setting [2], 93.7%.

Take `Cc1ccc(-c2csc3ncn(C(C)C(=O)OC4CCCCC4)c(=O)c23)cc1C` (centres undefined): the inhibition is, setting by setting: under setting [1], -0.545% (inactive); under setting [2], -11%.

For `Cc1cc(=O)oc2cc(OCC(=O)OC3CCCCC3)ccc12`, the inhibition is 36.4% (active) under setting [1] and 72.1% under setting [2].

Regarding `CCCCC(=O)Nc1nnc(-c2ccc(Br)cc2)o1`, the inhibition is 5.72% (inactive) under setting [1] and 15.5% under setting [2].

`COC(=O)Cc1c(C)c2ccc(OCC(=O)OCc3ccccc3)c(C)c2oc1=O`: the inhibition under setting [1] was 4.42% (active) and the inhibition under setting [2] stood at 54%.

As to `FC(F)(F)c1ccccc1Nc1nc(-c2ccccn2)cs1`, the inhibition reads like this: under setting [1], 90.1% (active); under setting [2], 86.1%.

Take `CCOC(=O)c1cc(-c2csc(COc3ccccc3Cl)n2)on1`: the inhibition was 98.1% (active) under setting [1] and 98.8% under setting [2].

The values are drawn from PubChem BioAssay AID1259417 (TB Discovery Research, Infectious Disease Research Institute, 2018).
